Target: AgAbp1
Assay: SPOT peptide array binding signal intensity (averaged, normalized) (arbitrary units (background-subtracted, floor 0; scale differs between SH3 domains)); higher = stronger binding of the SH3 domain to the peptide
Outline: (§1)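 The binding signal is the normalized, background-subtracted spot intensity averaged over replicates; its arbitrary units differ between domains. It was obtained by incubating 10 μg/ml GST-fused SH3 domains from four yeast species overnight at 4°C in TBS-based blocking buffer on cellulose membranes with synthetic 15-mer peptides, cysteines replaced by serines, then detecting with anti-GST antibody, HRP anti-mouse secondary and luminol.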

| Binder | SPOT peptide array binding signal intensity |
| --- | --- |
| VNIPSPSSSPPPIPK | 8 |

Target: AgBbc1
Assay: as above
Outline: as §1

| Binder | SPOT peptide array binding signal intensity |
| --- | --- |
| VNIPSPSSSPPPIPK | ≤ 0 |

Target: AgBem1-D1
Assay: as above
Outline: as §1

| Binder | SPOT peptide array binding signal intensity |
| --- | --- |
| VNIPSPSSSPPPIPK | 28 |

Target: AgBzz1-D1
Assay: as above
Outline: as §1

| Binder | SPOT peptide array binding signal intensity |
| --- | --- |
| VNIPSPSSSPPPIPK | ≤ 0 |

Target: AgBzz1-D2
Assay: as above
Outline: as §1

| Binder | SPOT peptide array binding signal intensity |
| --- | --- |
| VNIPSPSSSPPPIPK | 5 |

Target: AgCyk3
Assay: as above
Outline: as §1

| Binder | SPOT peptide array binding signal intensity |
| --- | --- |
| VNIPSPSSSPPPIPK | 0.5 |

Target: AgFus1
Assay: as above
Outline: as §1

| Binder | SPOT peptide array binding signal intensity |
| --- | --- |
| VNIPSPSSSPPPIPK | 0.5 |

Target: AgHof1
Assay: as above
Outline: as §1

| Binder | SPOT peptide array binding signal intensity |
| --- | --- |
| VNIPSPSSSPPPIPK | ≤ 0 |

Target: AgHse1
Assay: as above
Outline: as §1

| Binder | SPOT peptide array binding signal intensity |
| --- | --- |
| VNIPSPSSSPPPIPK | 20.5 |

Target: AgLsb1
Assay: as above
Outline: as §1

| Binder | SPOT peptide array binding signal intensity |
| --- | --- |
| VNIPSPSSSPPPIPK | ≤ 0 |

Target: AgLsb4
Assay: as above
Outline: as §1

| Binder | SPOT peptide array binding signal intensity |
| --- | --- |
| VNIPSPSSSPPPIPK | ≤ 0 |

Target: AgMyo5
Assay: as above
Outline: as §1

| Binder | SPOT peptide array binding signal intensity |
| --- | --- |
| VNIPSPSSSPPPIPK | 2570 |

Target: AgNbp2
Assay: as above
Outline: as §1

| Binder | SPOT peptide array binding signal intensity |
| --- | --- |
| VNIPSPSSSPPPIPK | ≤ 0 |

Target: AgRvs167
Assay: as above
Outline: as §1

| Binder | SPOT peptide array binding signal intensity |
| --- | --- |
| VNIPSPSSSPPPIPK | 0.5 |

Target: AgSho1
Assay: as above
Outline: as §1

| Binder | SPOT peptide array binding signal intensity |
| --- | --- |
| VNIPSPSSSPPPIPK | ≤ 0 |

Target: AgSla1-D1-D2
Assay: as above
Outline: as §1

| Binder | SPOT peptide array binding signal intensity |
| --- | --- |
| VNIPSPSSSPPPIPK | 8 |

Target: AgSla1-D3
Assay: as above
Outline: as §1

| Binder | SPOT peptide array binding signal intensity |
| --- | --- |
| VNIPSPSSSPPPIPK | ≤ 0 |

Target: CaAbp1-D1
Assay: as above
Outline: as §1

| Binder | SPOT peptide array binding signal intensity |
| --- | --- |
| VNIPSPSSSPPPIPK | 5 |

Target: CaAbp1-D2
Assay: as above
Outline: as §1

| Binder | SPOT peptide array binding signal intensity |
| --- | --- |
| VNIPSPSSSPPPIPK | 9 |

Target: CaBbc1
Assay: as above
Outline: as §1

| Binder | SPOT peptide array binding signal intensity |
| --- | --- |
| VNIPSPSSSPPPIPK | ≤ 0 |

Target: CaBem1-D1
Assay: as above
Outline: as §1

| Binder | SPOT peptide array binding signal intensity |
| --- | --- |
| VNIPSPSSSPPPIPK | 10 |

Target: CaBzz1-D1
Assay: as above
Outline: as §1

| Binder | SPOT peptide array binding signal intensity |
| --- | --- |
| VNIPSPSSSPPPIPK | 34 |

Target: CaBzz1-D2
Assay: as above
Outline: as §1

| Binder | SPOT peptide array binding signal intensity |
| --- | --- |
| VNIPSPSSSPPPIPK | 4.75 |

Target: CaCyk3
Assay: as above
Outline: as §1

| Binder | SPOT peptide array binding signal intensity |
| --- | --- |
| VNIPSPSSSPPPIPK | ≤ 0 |

Target: CaFus1
Assay: as above
Outline: as §1

| Binder | SPOT peptide array binding signal intensity |
| --- | --- |
| VNIPSPSSSPPPIPK | 47.5 |

Target: CaHof1
Assay: as above
Outline: as §1

| Binder | SPOT peptide array binding signal intensity |
| --- | --- |
| VNIPSPSSSPPPIPK | 0.5 |

Target: CaHse1
Assay: as above
Outline: as §1

| Binder | SPOT peptide array binding signal intensity |
| --- | --- |
| VNIPSPSSSPPPIPK | ≤ 0 |

Target: CaLsb1
Assay: as above
Outline: as §1

| Binder | SPOT peptide array binding signal intensity |
| --- | --- |
| VNIPSPSSSPPPIPK | ≤ 0 |

Target: CaLsb4
Assay: as above
Outline: as §1

| Binder | SPOT peptide array binding signal intensity |
| --- | --- |
| VNIPSPSSSPPPIPK | ≤ 0 |

Target: CaMyo5
Assay: as above
Outline: as §1

| Binder | SPOT peptide array binding signal intensity |
| --- | --- |
| VNIPSPSSSPPPIPK | 1400 |

Target: CaNbp2
Assay: as above
Outline: as §1

| Binder | SPOT peptide array binding signal intensity |
| --- | --- |
| VNIPSPSSSPPPIPK | 19.5 |

Target: CaRvs167
Assay: as above
Outline: as §1

| Binder | SPOT peptide array binding signal intensity |
| --- | --- |
| VNIPSPSSSPPPIPK | ≤ 0 |

Target: CaRvs167-3
Assay: as above
Outline: as §1

| Binder | SPOT peptide array binding signal intensity |
| --- | --- |
| VNIPSPSSSPPPIPK | 2.25 |

Target: CaSho1
Assay: as above
Outline: as §1

| Binder | SPOT peptide array binding signal intensity |
| --- | --- |
| VNIPSPSSSPPPIPK | 2 |

Target: CaSla1-D1-D2
Assay: as above
Outline: as §1

| Binder | SPOT peptide array binding signal intensity |
| --- | --- |
| VNIPSPSSSPPPIPK | ≤ 0 |

Target: CaSla1-D3
Assay: as above
Outline: as §1

| Binder | SPOT peptide array binding signal intensity |
| --- | --- |
| VNIPSPSSSPPPIPK | 1.25 |

Target: ScAbp1
Assay: as above
Outline: as §1

| Binder | SPOT peptide array binding signal intensity |
| --- | --- |
| VNIPSPSSSPPPIPK | ≤ 0 |

Target: ScBbc1
Assay: as above
Outline: as §1

| Binder | SPOT peptide array binding signal intensity |
| --- | --- |
| VNIPSPSSSPPPIPK | 1 |

Target: ScBem1-D1
Assay: as above
Outline: as §1

| Binder | SPOT peptide array binding signal intensity |
| --- | --- |
| VNIPSPSSSPPPIPK | ≤ 0 |

Target: ScBzz1-D1
Assay: as above
Outline: as §1

| Binder | SPOT peptide array binding signal intensity |
| --- | --- |
| VNIPSPSSSPPPIPK | ≤ 0 |

Target: ScBzz1-D2
Assay: as above
Outline: as §1

| Binder | SPOT peptide array binding signal intensity |
| --- | --- |
| VNIPSPSSSPPPIPK | 6 |

Target: ScCyk3
Assay: as above
Outline: as §1

| Binder | SPOT peptide array binding signal intensity |
| --- | --- |
| VNIPSPSSSPPPIPK | ≤ 0 |

Target: ScFus1
Assay: as above
Outline: as §1

| Binder | SPOT peptide array binding signal intensity |
| --- | --- |
| VNIPSPSSSPPPIPK | ≤ 0 |

Target: ScHof1
Assay: as above
Outline: as §1

| Binder | SPOT peptide array binding signal intensity |
| --- | --- |
| VNIPSPSSSPPPIPK | ≤ 0 |

Target: ScHse1
Assay: as above
Outline: as §1

| Binder | SPOT peptide array binding signal intensity |
| --- | --- |
| VNIPSPSSSPPPIPK | 35 |

Target: ScLsb1
Assay: as above
Outline: as §1

| Binder | SPOT peptide array binding signal intensity |
| --- | --- |
| VNIPSPSSSPPPIPK | ≤ 0 |

Target: ScLsb2
Assay: as above
Outline: as §1

| Binder | SPOT peptide array binding signal intensity |
| --- | --- |
| VNIPSPSSSPPPIPK | ≤ 0 |

Target: ScLsb3
Assay: as above
Outline: as §1

| Binder | SPOT peptide array binding signal intensity |
| --- | --- |
| VNIPSPSSSPPPIPK | ≤ 0 |

Target: ScLsb4
Assay: as above
Outline: as §1

| Binder | SPOT peptide array binding signal intensity |
| --- | --- |
| VNIPSPSSSPPPIPK | ≤ 0 |

Target: ScMyo3
Assay: as above
Outline: as §1

| Binder | SPOT peptide array binding signal intensity |
| --- | --- |
| VNIPSPSSSPPPIPK | 3090 |

Target: ScMyo5
Assay: as above
Outline: as §1

| Binder | SPOT peptide array binding signal intensity |
| --- | --- |
| VNIPSPSSSPPPIPK | 2780 |

Target: ScNbp2
Assay: as above
Outline: as §1

| Binder | SPOT peptide array binding signal intensity |
| --- | --- |
| VNIPSPSSSPPPIPK | 6 |

Target: ScPex13
Assay: as above
Outline: as §1

| Binder | SPOT peptide array binding signal intensity |
| --- | --- |
| VNIPSPSSSPPPIPK | ≤ 0 |

Target: ScRvs167
Assay: as above
Outline: as §1

| Binder | SPOT peptide array binding signal intensity |
| --- | --- |
| VNIPSPSSSPPPIPK | ≤ 0 |

Target: ScSho1
Assay: as above
Outline: as §1

| Binder | SPOT peptide array binding signal intensity |
| --- | --- |
| VNIPSPSSSPPPIPK | 1.5 |

Target: ScSla1-D1-D2
Assay: as above
Outline: as §1

| Binder | SPOT peptide array binding signal intensity |
| --- | --- |
| VNIPSPSSSPPPIPK | 2.5 |

Target: ScSla1-D3
Assay: as above
Outline: as §1

| Binder | SPOT peptide array binding signal intensity |
| --- | --- |
| VNIPSPSSSPPPIPK | ≤ 0 |

Target: SpAbp1-D1
Assay: as above
Outline: as §1

| Binder | SPOT peptide array binding signal intensity |
| --- | --- |
| VNIPSPSSSPPPIPK | 1 |

Target: SpBbc1
Assay: as above
Outline: as §1

| Binder | SPOT peptide array binding signal intensity |
| --- | --- |
| VNIPSPSSSPPPIPK | ≤ 0 |

Target: SpBzz1-D1
Assay: as above
Outline: as §1

| Binder | SPOT peptide array binding signal intensity |
| --- | --- |
| VNIPSPSSSPPPIPK | 80.5 |

Target: SpBzz1-D2
Assay: as above
Outline: as §1

| Binder | SPOT peptide array binding signal intensity |
| --- | --- |
| VNIPSPSSSPPPIPK | ≤ 0 |

Target: SpCyk3
Assay: as above
Outline: as §1

| Binder | SPOT peptide array binding signal intensity |
| --- | --- |
| VNIPSPSSSPPPIPK | 1 |

Target: SpHof1
Assay: as above
Outline: as §1

| Binder | SPOT peptide array binding signal intensity |
| --- | --- |
| VNIPSPSSSPPPIPK | ≤ 0 |

Target: SpHof1-2
Assay: as above
Outline: as §1

| Binder | SPOT peptide array binding signal intensity |
| --- | --- |
| VNIPSPSSSPPPIPK | ≤ 0 |

Target: SpHof1-3
Assay: as above
Outline: as §1

| Binder | SPOT peptide array binding signal intensity |
| --- | --- |
| VNIPSPSSSPPPIPK | ≤ 0 |

Target: SpHse1
Assay: as above
Outline: as §1

| Binder | SPOT peptide array binding signal intensity |
| --- | --- |
| VNIPSPSSSPPPIPK | 43 |

Target: SpLsb1
Assay: as above
Outline: as §1

| Binder | SPOT peptide array binding signal intensity |
| --- | --- |
| VNIPSPSSSPPPIPK | ≤ 0 |

Target: SpLsb4
Assay: as above
Outline: as §1

| Binder | SPOT peptide array binding signal intensity |
| --- | --- |
| VNIPSPSSSPPPIPK | ≤ 0 |

Target: SpMyo1
Assay: as above
Outline: as §1

| Binder | SPOT peptide array binding signal intensity |
| --- | --- |
| VNIPSPSSSPPPIPK | 1720 |

Target: SpNbp2
Assay: as above
Outline: as §1

| Binder | SPOT peptide array binding signal intensity |
| --- | --- |
| VNIPSPSSSPPPIPK | ≤ 0 |

Target: SpPex13
Assay: as above
Outline: as §1

| Binder | SPOT peptide array binding signal intensity |
| --- | --- |
| VNIPSPSSSPPPIPK | 1.5 |

Target: SpRvs167
Assay: as above
Outline: as §1

| Binder | SPOT peptide array binding signal intensity |
| --- | --- |
| VNIPSPSSSPPPIPK | ≤ 0 |

Target: SpSla1-D1-D2
Assay: as above
Outline: as §1

| Binder | SPOT peptide array binding signal intensity |
| --- | --- |
| VNIPSPSSSPPPIPK | 2 |

Target: SpSla1-D3
Assay: as above
Outline: as §1

| Binder | SPOT peptide array binding signal intensity |
| --- | --- |
| VNIPSPSSSPPPIPK | 2 |

— the supplement of paper PMC4466140
